FLuc modulator: inhibits or activates purified firefly luciferase, miR-21 counter-screen | P08659 | purified FLuc, Km substrates, luminescence inhibition | Potency, µM (doses to about 57.5 µM), inactives show at the top dose activity change, negative = inhibition, hits mostly inhibitors | 360,000 compounds, 6.9% hits | AID 588342;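 note: plate controls were vehicle for no effect and reference inhibitor for full effect; nearly all actives have a fitted effect of over 55% in size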
Target sequence (P08659 whole entry, looked up): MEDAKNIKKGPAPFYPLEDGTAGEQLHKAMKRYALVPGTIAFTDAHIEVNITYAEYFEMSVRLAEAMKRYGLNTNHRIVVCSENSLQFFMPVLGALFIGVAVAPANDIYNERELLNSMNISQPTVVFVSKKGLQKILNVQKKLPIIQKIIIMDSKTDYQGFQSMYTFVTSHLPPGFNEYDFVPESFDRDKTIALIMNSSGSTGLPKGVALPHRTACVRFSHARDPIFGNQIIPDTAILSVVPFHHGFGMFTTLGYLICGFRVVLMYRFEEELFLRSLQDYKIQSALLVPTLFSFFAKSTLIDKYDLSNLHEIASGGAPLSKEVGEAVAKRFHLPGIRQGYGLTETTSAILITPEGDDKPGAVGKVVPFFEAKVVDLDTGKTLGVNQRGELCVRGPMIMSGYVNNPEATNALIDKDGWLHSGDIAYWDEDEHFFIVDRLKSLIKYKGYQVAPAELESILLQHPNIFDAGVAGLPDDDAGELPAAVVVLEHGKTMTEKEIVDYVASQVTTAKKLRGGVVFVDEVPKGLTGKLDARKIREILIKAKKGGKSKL
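Biochemical qHTS of compounds, final roughly 60 µM downward over six points, against 10 nM purified firefly luciferase using Km concentrations of substrates (10 uM D-luciferin, 10 uM ATP) in Tris acetate pH 7.5 buffer; luminescence output.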
KinaseGlo FLuc: blocks Kinase-Glo luciferase, a counter-screen artifact; Kinase-Glo luciferase, ATP luminescence, 8 min; Potency, µM (top dose mostly 38.3 µM), inactives show top-dose activity change, negative = inhibition, most hits filed as inhibitors; AID 1379; Q27757; 200,000 compounds, 0.28% hits; note: % is set by controls: 0 for no effect and ±100 for the full control effect; nearly all actives have a fitted effect of over 60% in size
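Substrate mix (final 50 mM imidazole pH 7.2, 50 mM KCl, 7 mM MgCl2, 10 uM ATP, 0.01% Tween 20, 0.05% BSA) plus pin-tool compound, then Kinase-Glo detection mix; 8 min ambient, luminescence read.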
NPC1 promoter act: NPC1 promoter activation; Potency, µM (doses to about 9.22 µM), without a hit: at the top dose activation, most hits filed as activators; 320,000 compounds, 2.4% hits; Huh7 NPC1 promoter luciferase reporter, 24 h; note: % of control where 0% means no effect; nearly all actives have a fitted effect of over 60% in size
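Huh7 reporter cells (NPC1 promoter driving luciferase) are dosed with compound for 24 h at 37 °C, 5% CO2; luciferase detection reagent is then added and luminescence measured after 10 min at ambient temperature.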
SMN2 splice enh: increases expression of the SMN2 splice variant | HEK293 SMN2-luciferase splicing reporter, luminescence, 30-36 h | Potency, µM (series often up to 46.1 µM), without a hit: at the top dose activity change, positive = activation, actives largely listed as activators | 210,000 compounds, 2.8% hits | AID 1458; note: % of control where 0% means no effect; nearly all actives have a fitted effect of over 55% in size
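HEK293 cells carry an SMN2 minigene-luciferase reporter in which exon 7 inclusion puts luciferase in frame. Cells were seeded at 2000 cells/well, attached for 10-12 hours, then exposed to compounds for 30-36 hours at 37C before ONE-Glo luminescence.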
Rab9 prom act: activators of Rab9 promoter | 320,000 compounds, 2.8% hits | Huh7 Rab9 promoter-luciferase reporter, luminescence, 24 h | Potency, µM (highest dose often 9.22 µM), for inactives: at the highest dose activation, negative = inhibition, most hits filed as activators; note: % of control where 0% means no effect; nearly all actives have a fitted effect of over 60% in size
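Huh7 reporter line, Rab9 promoter upstream of luciferase. Compound exposure 24 h at 37 °C in reduced-serum medium with 10% FBS. Read-out: luminescence.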
* = called active by the depositor; ? = inconclusive; / = not tested or not shown; [ ] = remark or other dose. Shown are actives, neighbours in structure and some others; about 7.3% of the full set was active somewhere. Calls come from the whole dose curve; as a rule, active = well fitted curve in the direction sought with a large enough effect; inconclusive = small, poorly fitted or top-dose-only effect, or another doubt; inactive = no such curve, though single readings can be large; an effect the other way counts as inactive or inconclusive. Potency is the fitted concentration of half-maximal effect.

SMILES | FLuc modulator | KinaseGlo FLuc | NPC1 promoter act | SMN2 splice enh | Rab9 prom act
CCn1ccc2c(OCC(=O)NCc3ccc(C)cc3)cccc2c1=O | -2.5% | / | / | / | /
COc1ccc(-c2cc(C(=O)NC3CCCCC3)no2)cc1OC | 1.2% | / | 0.4% | / | 6.3%
CC1CCN(S(=O)(=O)c2ccc3c(c2)N(CC(=O)N2CCN(c4ccc(Cl)cc4)CC2)C(=O)CO3)CC1 | -2.1% | / | / | -2.8% | /
CCOC(=O)N1CCC(NC(=O)c2ccc3c(c2)N(Cc2ccc(Cl)cc2)C(=O)c2ccccc2S3(=O)=O)CC1 | -3.0% | / | / | 9.5% | /
COc1ccccc1N1CCN(C(=O)c2cc(-c3ccccc3O)on2)CC1 | -9.6% | / | 12.1% | -7.6% | 2.8%
Cc1ccc(C)c(NC(=O)Cn2c(=O)n(CCC(C)C)c(=O)c3cccnc32)c1 | -0.5% | / | / | 7.5% | /
COc1cc(NC(=O)c2csc(N)n2)cc(C(=O)Nc2cccc(C(F)(F)F)c2)c1 | ? | / | 20.8% | / | -21.5%
CC(C)C(=O)Nc1ccc(NC(=O)c2cccc(F)c2)cn1 | ? | -5.1% | 27.0% | 9.9% | 2.82µM*
O=c1[nH]c2ccccc2nc1/C=C/c1ccccc1 | 1.9µM* | / | 3.98µM* | / | 1.78µM*
Cc1noc(NS(=O)(=O)c2ccc(N/C=C/C(=O)c3ccc4c(c3)OCO4)cc2)c1C | 10.7µM* | 1.3% | 16.7% | 5.1% | 5.4%
CCOC(=O)c1cc(-c2ccccc2)sc1NC(=O)c1ccc(OC)c(OC)c1 | -19.8% | -0.1% | -2.7% | -26.0% | -5.7%
CCOC(=O)c1cnc2cc(-c3ccc(C)cc3)nn2c1-c1ccccc1 | 4.9% | -5.5% | 0.8% | -14.0% | -4.0%
CCOC(=O)c1cc(-c2ccccc2)nn1Cc1cc(CC)no1 | ? | / | 21.3% | / | ?
Cc1[nH]n(C(N)=S)c(=O)c1N=Nc1cccc(Cl)c1 | 5.36µM* | / | ? | / | ?
O=C(Nc1ccccc1C(F)(F)F)n1ncc2cc(Cl)ccc21 | -7.9% | / | / | / | /
O=C(CC(C(=O)O)c1cccc(Cl)c1)c1ccccc1 (centres undefined) | 1.7% | / | 0.2% | / | -10.9%
O=c1oc2cc(O)ccc2cc1-c1nnc(Nc2ccccc2F)s1 | 2.39µM* | / | / | 3.98µM* | /
COc1ccc(/C=C/C(=O)Nc2cccc(S(=O)(=O)NC3=NCCCCC3)c2)cc1 | 0.675µM* | / | ? | / | 26.9%
CC(C)c1ccc(/C=C2\SC(=O)N(CC(=O)NC3CCS(=O)(=O)C3)C2=O)cc1 (centres undefined) | 1.07µM* | / | 3.98µM* | / | ?
COc1ccc(NC(=O)c2c(C)nn(-c3ccccc3)c2Cl)cc1 | ? | / | 21.9% | / | 16.1%
Cc1ccc(Cc2nc3ccccc3nc2SCC(=O)NCc2ccc(F)cc2)cc1 | 2.4% | / | / | / | /
CC(C)C(=O)Nc1nc2ccc(S(C)(=O)=O)cc2s1 | ? | -1.4% | 14.0% | 26.8% | 18.2%
N#C/C(=C\c1ccc[nH]1)C(=O)Nc1ccccc1F | ? | / | 1.26µM* | / | 0.501µM*
CCOC(=O)CSc1nc2sc3c(c2c(=O)[nH]1)CC(C)(CC)OC3 (centres undefined) | -2.4% | -1.2% | 2.2% | -11.2% | -2.7%
O=C(O)c1c2c(nc3ccccc13)/C(=C/c1ccc(O)cc1)CCC2 | 19µM* | 1.3% | 2.3% | 19.8% | 8.5%
SMILES | FLuc modulator | KinaseGlo FLuc | NPC1 promoter act | SMN2 splice enh | Rab9 prom act
COc1ccc(NC(=O)CSC2=Nc3ccccc3C3=NC(CC(=O)NCc4ccco4)C(=O)N23)cc1 (centres undefined) | -9.2% | / | / | / | /
Cc1ccc(S(=O)(=O)NCc2ccccc2)cc1C(=O)N1CC(C)CC(C)C1 (centres undefined) | 1.7% | / | -2.0% | / | -13.1%
Cc1cc(O)c(-c2n[nH]c3c2C(c2cccc(O)c2)N(Cc2cccnc2)C3=O)cc1Cl (centres undefined) | 8.5% | -5.1% | -4.1% | 20µM* | 1.5%
COc1ccc(CNC(=O)Cc2c(C)c3ccc(O)cc3oc2=O)cc1 | 7.57µM* | / | / | -1.4% | /
CCCOc1ccc(Br)cc1-c1cc(-c2ccc(Cl)cc2)[nH]c1-c1ccncc1 | / | 1.0% | / | -4.1% | /
O=C(c1ccc2c3n(nc2c1)-c1ccc(Cl)cc1CO3)N1CCCCC1 | 5.36µM* | / | 2.24µM* | / | 1.78µM*
Nc1c(-c2ccccc2)n[nH]c1-c1ccccc1 | -3.7%[2.3 µM] | -9.2% | 2.82µM* | 12.6µM* | ?
COc1ccc(NC(=O)c2ccccc2O)c(OC)c1 | 9.53µM* | -5.3% | ? | ? | 3.16µM*
COCc1cc(=O)[nH]c(Nc2nc3ccc(C)cc3o2)n1 | 16.9µM* | -6.0% | 22.6% | 5.5% | 28.1%
NC(=S)N/N=C1\CC(c2ccc3c(c2)OCCO3)Oc2ccc(F)cc21 (centres undefined) | ? | / | -3.1% | / | -1.4%
C(=C(c1ccccc1)c1ccccc1)c1ccccn1 | 0.8% | / | -2.6% | / | 2.5%
CCOC(C)(C)C | / | / | / | 2.4% | /
O=C(Nc1ccccc1C(F)(F)F)c1noc2c1CCCCC2 | 2.69µM* | / | / | 11.2µM* | /
O=C(COc1ccc(NC(=O)c2ccccc2)cc1)c1ccccc1 | 2.13µM* | / | ? | / | 14.7%
COc1ccc(OC)c(CNC(=O)c2cc3c(=O)oc4ccc(C)cc4c3s2)c1 | 4.5% | / | / | -6.0% | /
Cc1ccc(C(=O)Oc2ccc3ccc(=O)oc3c2)cc1 | 2.39µM* | / | -3.9% | / | 0.2%
Cc1nc(C)c(-c2ccc(SCC(=O)Nc3cccc(F)c3)nn2)s1 | ? | / | -11.1% | / | -13.8%
O=c1cnc2ccccc2n1Cc1ccc(Br)cc1 | 26.9µM* | / | 5.6% | / | 18.5%
CC1(C)CC(=O)C(C(C2=C(O)CC(C)(C)CC2=O)c2cccc(O)c2)C(=O)C1 (centres undefined) | -18.2% | -1.3% | -2.0% | -2.1% | 12.6%
COc1cccc(/C=N/NC(=O)c2ccc(-c3ccccc3)cc2)c1O | 2.2% | 3.9% | -33.0% | -77.9% | -28.5%
CCOc1ccccc1CNC(=O)C1CCN(S(=O)(=O)c2c(C)noc2/C=C/c2ccccc2F)CC1 | 1.7% | / | / | / | /
CCOc1ccccc1C(=O)Nc1nnc(SCC(=O)N2CCOCC2)s1 | -12.8% | 3.1% | 4.1% | -15.5% | 15.3%
CCn1nnnc1SCC(=O)Nc1nc2ccc(OC)cc2s1 | 12µM* | 0.4% | 22.9% | 20.2% | 19.9%
COCc1nn2cc(-c3ccc(C)cc3)nc2s1 | 1.35µM* | / | / | 2.51µM* | /
CCOc1ccccc1NC(=O)CSc1cc(=O)n(CC)c2ccccc12 | -18.7% | / | / | 14.6% | /
CCc1ccc(C(=O)c2c(N)c(-c3nc(-c4ccc5c(c4)OCO5)cs3)c3ccccn23)cc1 | -7.9% | / | / | -4.9% | /
O=C(Nc1ncc(Cc2ccccc2Cl)s1)C1CCCO1 (centres undefined) | 9.53µM* | 0.8% | 3.55µM* | 12.6µM* | 1.41µM*
COc1ccc(NC2CCCN(C(=O)CN3CCOC3=O)C2)cc1OC (centres undefined) | 0.7% | / | -2.5% | / | -6.6%
